# Potency and affinity values are given separately.
# Assays:
# Staphylococcus aureus = conditions: Concentration 32 ug.mL-1;; ASSAY_TEST Inhibition of Bacterial Growth; detection method Absorption (OD600); MEDIA CAMHB; plate type 384well; NBS; CORNING #3640; time 18 hr
# Escherichia coli = conditions: Concentration 32 ug.mL-1;; ASSAY_TEST Inhibition of Bacterial Growth; detection method Absorption (OD600); MEDIA CAMHB; plate type 384well; NBS; CORNING #3640; time 18 hr
Structure (SMILES),Inhibition (Staphylococcus aureus),Inhibition (Escherichia coli)
Cc1cccc(NC(=O)Cn2nc3c4cc(-c5ccc(F)cc5)nn4ccn3c2=O)c1C,-2.18%,-5.27%
Cc1cc2nn(CC(=O)NCc3ccco3)c(=O)n2c(Nc2ccc(C)c(F)c2)n1,0.2%,-8.01%
Cc1cc(C)c(NC(=O)Cn2nc3ccc(SC(C)(C)C)nn3c2=O)c(C)c1,11.62%,-0.74%
Cc1ccc(-n2ccn3c(=O)n(Cc4ccccc4F)nc3c2=O)cc1C,8.2%,-3.66%
CCCCn1c(=O)c2sccc2n2c(=O)n(CC(=O)c3cccc(OC)c3)nc12,9.41%,0.65%
COc1ccccc1-n1ccn2c(SCC(=O)Nc3ccc4c(c3)OCCO4)nnc2c1=O,18.21%,-1.11%
COc1cccc(-n2ccn3c(SCC(=O)c4c(C)[nH]c5ccccc45)nnc3c2=O)c1,10.32%,-7.21%
Cc1ccc(NC(=O)Cn2nc3c4cc(-c5ccc(Cl)cc5)nn4ccn3c2=O)cc1F,11.6%,6.51%
COc1ccc(-c2cc3c4nnc(SCC(=O)NCc5ccc(Cl)cc5)n4ccn3n2)cc1,-1.89%,-4.94%
Cc1ccc(C)c(-c2cc3c4nnc(SCC(=O)Nc5cccc(Br)c5)n4ccn3n2)c1,0.42%,-9.35%
CCc1nnc2c(S(=O)(=O)N(Cc3cccc(F)c3)c3cccc(C)c3)cccn12,12.77%,-0.95%
COc1cc(NC(=O)Cn2nc3c(SC4CCCCC4)nccn3c2=O)cc(OC)c1,0.44%,-4.73%
O=S(=O)(c1cccn2cnnc12)N(Cc1ccccc1F)c1ccc(F)c(F)c1,-22.58%,5.15%
CCCCOc1ccc(-c2cc3c4nnc(SCC(=O)Nc5ccc(F)cc5)n4ccn3n2)cc1,2.53%,-6.79%
